From PubChem BioAssay (Tox21)
Results filed as inconclusive are left out. Where a call stands in place of a potency, no number is given. A number with no mark means an inactive call. Activity calls are given as the source filed them. Calls follow the shape of the dose curve; as a rule, active = well fitted curve in the direction sought with a large enough effect in the repeat runs; inconclusive = weak or mixed curves; inactive = no such curve, though single readings can be large; an effect the other way counts as inactive or inconclusive.

Columns and labels:
[1] = biological target: Cytochrome P450 2C9 (Homo sapiens) (UniProt P11712); test: Cytochrome P450 Family 2 Subfamily C Member 9 (CYP2C9) small molecule antagonists: luciferase reporter qHTS assay (AID 1671198); also: potency is read from the fitted curve at half-maximal effect
Sequence of Cytochrome P450 2C9 (Homo sapiens) (P11712 whole entry, looked up): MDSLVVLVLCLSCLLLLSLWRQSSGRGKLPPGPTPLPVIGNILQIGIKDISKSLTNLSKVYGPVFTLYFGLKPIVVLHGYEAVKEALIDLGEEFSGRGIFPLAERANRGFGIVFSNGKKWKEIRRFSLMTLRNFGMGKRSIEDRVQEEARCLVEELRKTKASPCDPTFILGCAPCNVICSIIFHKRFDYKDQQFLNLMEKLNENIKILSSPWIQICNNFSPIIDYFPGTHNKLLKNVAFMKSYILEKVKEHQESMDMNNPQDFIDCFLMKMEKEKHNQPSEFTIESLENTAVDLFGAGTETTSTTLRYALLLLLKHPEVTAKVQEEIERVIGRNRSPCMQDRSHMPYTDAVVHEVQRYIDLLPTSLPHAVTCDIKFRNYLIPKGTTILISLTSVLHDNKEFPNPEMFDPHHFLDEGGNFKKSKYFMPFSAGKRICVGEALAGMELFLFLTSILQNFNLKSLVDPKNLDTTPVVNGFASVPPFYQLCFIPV
Outline: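 CYP2C9 activity was measured with a P450-Glo proluciferin substrate. Enzyme–substrate mix was held with compound for 10 min at room temperature, then NADPH regeneration solution was added for 1 h at 37C. Luciferin product was read as luminescence.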

[2] = biological target: Cytochrome P450 1A2 (Homo sapiens) (UniProt P05177); test: Cytochrome P450 Family 1 Subfamily A Member 2 (CYP1A2) small molecule antagonists: luciferase reporter qHTS assay (AID 1671199); also: potency is read from the fitted curve at half-maximal effect
Sequence of Cytochrome P450 1A2 (Homo sapiens) (P05177 whole entry, looked up): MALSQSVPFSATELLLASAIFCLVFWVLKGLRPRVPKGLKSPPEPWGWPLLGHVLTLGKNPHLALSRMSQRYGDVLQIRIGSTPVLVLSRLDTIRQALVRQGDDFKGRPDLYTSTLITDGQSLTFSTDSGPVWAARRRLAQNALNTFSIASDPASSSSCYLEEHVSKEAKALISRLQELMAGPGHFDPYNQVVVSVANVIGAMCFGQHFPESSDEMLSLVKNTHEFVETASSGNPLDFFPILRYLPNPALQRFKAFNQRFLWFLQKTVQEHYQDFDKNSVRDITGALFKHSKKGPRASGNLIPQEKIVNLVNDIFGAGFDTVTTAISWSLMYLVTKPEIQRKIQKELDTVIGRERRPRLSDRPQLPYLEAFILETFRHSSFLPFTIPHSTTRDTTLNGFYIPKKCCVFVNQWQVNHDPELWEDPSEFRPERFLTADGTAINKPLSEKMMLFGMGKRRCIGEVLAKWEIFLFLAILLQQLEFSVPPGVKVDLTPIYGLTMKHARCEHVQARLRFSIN
Outline: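 Read-out is luminescence from luciferin detection reagent (20 min) proportional to CYP1A2 activity; compounds in DMSO preincubated 10 min with enzyme and proluciferin substrate, then NADPH regeneration solution, 1 h, room temperature.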

[3] = biological target: Voltage-gated inwardly rectifying potassium channel KCNH2 (Homo sapiens) (UniProt Q12809); test: Human Ether-a-go-go-Related Gene (hERG) channel small molecule antagonists: fluorescence cell-based qHTS assay (AID 1671200);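 also: hERG-expressing U2OS cells given a thallium stimulus after FluxOR II dye loading; series mostly up to about 77 µM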
Sequence of Voltage-gated inwardly rectifying potassium channel KCNH2 (Homo sapiens) (Q12809 whole entry, looked up): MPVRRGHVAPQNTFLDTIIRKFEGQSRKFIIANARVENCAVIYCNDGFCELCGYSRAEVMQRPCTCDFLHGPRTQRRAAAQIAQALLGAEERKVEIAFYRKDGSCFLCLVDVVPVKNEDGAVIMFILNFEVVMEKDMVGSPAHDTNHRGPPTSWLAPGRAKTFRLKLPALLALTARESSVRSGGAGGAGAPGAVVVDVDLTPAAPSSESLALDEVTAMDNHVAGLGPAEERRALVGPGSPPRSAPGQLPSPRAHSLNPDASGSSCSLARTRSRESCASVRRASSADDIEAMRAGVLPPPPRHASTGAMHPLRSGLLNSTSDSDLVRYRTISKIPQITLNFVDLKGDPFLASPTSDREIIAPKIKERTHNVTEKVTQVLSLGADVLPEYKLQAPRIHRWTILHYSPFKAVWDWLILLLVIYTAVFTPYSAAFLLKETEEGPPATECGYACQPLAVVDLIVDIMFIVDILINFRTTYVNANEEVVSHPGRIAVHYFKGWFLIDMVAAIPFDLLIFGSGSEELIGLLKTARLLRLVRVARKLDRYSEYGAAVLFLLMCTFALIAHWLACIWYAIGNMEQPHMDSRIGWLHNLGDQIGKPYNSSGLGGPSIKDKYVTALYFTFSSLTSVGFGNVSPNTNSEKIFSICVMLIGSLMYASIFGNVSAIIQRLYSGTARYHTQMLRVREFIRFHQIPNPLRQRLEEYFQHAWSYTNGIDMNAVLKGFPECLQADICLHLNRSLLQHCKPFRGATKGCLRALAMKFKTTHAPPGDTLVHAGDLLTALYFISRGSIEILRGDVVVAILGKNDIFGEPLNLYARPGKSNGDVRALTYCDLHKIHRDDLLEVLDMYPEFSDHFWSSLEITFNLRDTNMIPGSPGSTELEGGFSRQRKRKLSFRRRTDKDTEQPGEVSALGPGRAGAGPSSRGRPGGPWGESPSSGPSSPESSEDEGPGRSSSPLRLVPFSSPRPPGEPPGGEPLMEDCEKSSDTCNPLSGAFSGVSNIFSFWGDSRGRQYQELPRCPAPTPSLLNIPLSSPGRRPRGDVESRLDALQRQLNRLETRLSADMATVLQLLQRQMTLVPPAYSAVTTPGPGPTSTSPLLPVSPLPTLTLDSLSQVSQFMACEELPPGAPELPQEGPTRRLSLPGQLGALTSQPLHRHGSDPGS
Outline: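 Channel function was assessed by thallium flux. Cells seeded the previous day and kept at 37 C took up FluxOR II dye over 1 h in the dark at room temperature, then sat another 10 min before stimulation.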

[4] = biological target: Cytochrome P450 3A4 (Homo sapiens) (UniProt P08684); test: Cytochrome P450 Family 3 Subfamily A Member 4 (CYP3A4) small molecule antagonists: luciferase reporter qHTS assay (AID 1671201); also: potency is read from the fitted curve at half-maximal effect
Sequence of Cytochrome P450 3A4 (Homo sapiens) (P08684 whole entry, looked up): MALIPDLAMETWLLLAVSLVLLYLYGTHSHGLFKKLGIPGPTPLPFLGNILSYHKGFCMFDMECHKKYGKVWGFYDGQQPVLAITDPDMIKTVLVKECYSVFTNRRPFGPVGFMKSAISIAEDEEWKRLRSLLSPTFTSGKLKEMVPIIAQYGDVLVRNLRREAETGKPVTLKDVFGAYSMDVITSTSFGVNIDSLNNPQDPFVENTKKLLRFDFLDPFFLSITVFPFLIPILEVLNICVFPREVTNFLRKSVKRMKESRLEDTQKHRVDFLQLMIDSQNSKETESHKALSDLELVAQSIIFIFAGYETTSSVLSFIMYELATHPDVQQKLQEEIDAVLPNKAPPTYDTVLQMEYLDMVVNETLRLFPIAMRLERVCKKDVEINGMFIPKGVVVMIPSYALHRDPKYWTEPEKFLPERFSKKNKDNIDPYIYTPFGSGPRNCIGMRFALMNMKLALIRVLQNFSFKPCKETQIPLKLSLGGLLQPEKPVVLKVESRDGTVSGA
Outline: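 Compounds in DMSO were pin-transferred onto CYP3A4 enzyme-substrate mix and held 10 min at room temperature. NADPH regenerating solution started the reaction for 1 h; luciferin detection reagent stopped it, and luminescence was read after 20 min.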
Also: nearly all actives have a fitted effect of over 50% in size.

COC(=O)c1ccccc1OC
Potency [1]: inactive | Potency [2]: 25.2 µM (active) | Potency [3]: inactive | Potency [4]: inactive

COC(=O)c1ccccc1C
Potency [1]: inactive | Potency [2]: inactive | Potency [3]: inactive | Potency [4]: inactive

O=S(=O)(O)c1ccc(Nc2nc(Nc3ccc(/C=C/c4ccc(Nc5nc(Nc6ccc(S(=O)(=O)O)cc6)nc(N(CCO)CCO)n5)cc4S(=O)(=O)O)c(S(=O)(=O)O)c3)nc(N(CCO)CCO)n2)cc1
Potency [1]: inactive | Potency [2]: inactive | Potency [3]: inactive | Potency [4]: inactive

ClCCl
Potency [1]: inactive | Potency [2]: inactive | Potency [3]: inactive | Potency [4]: inactive

CC(C)=CCC1=C(O)c2ccccc2C(=O)C1=O
Potency [1]: 31.6 µM (active) | Potency [2]: 11.2 µM (active) | Potency [3]: inactive | Potency [4]: inactive

Cc1c(N)cccc1C(F)(F)F
Potency [1]: inactive | Potency [2]: 13.8 µM (active) | Potency [3]: inactive | Potency [4]: inactive

O=C(O)c1cccc(C(F)(F)F)c1
Potency [1]: 79.6 µM (active) | Potency [2]: inactive | Potency [3]: inactive | Potency [4]: inactive

C=C(C)c1cccc(C(=C)C)c1
Potency [1]: inactive | Potency [2]: inactive | Potency [3]: inactive | Potency [4]: inactive

COc1cc(C)ccc1O
Potency [1]: inactive | Potency [2]: 39.9 µM (active) | Potency [3]: inactive | Potency [4]: inactive

O=C(O)c1cc(=O)c2ccccc2o1
Potency [1]: inactive | Potency [2]: inactive | Potency [3]: inactive | Potency [4]: inactive

c1cnccn1
Potency [1]: inactive | Potency [2]: 36.8 µM (active) | Potency [3]: inactive | Potency [4]: inactive

CCc1oc2ccccc2c1C(=O)c1cc(I)c(O)c(I)c1
Potency [1]: 1.38 µM (active) | Potency [2]: inactive | Potency [3]: inactive | Potency [4]: inactive

OCC(F)(F)F
Potency [1]: inactive | Potency [2]: inactive | Potency [3]: inactive | Potency [4]: inactive

O=c1oc2cc(O)ccc2c2oc3cc(O)ccc3c12
Potency [1]: 68.1 µM (active) | Potency [2]: 8.57 µM (active) | Potency [3]: inactive | Potency [4]: 19.2 µM (active)

CCOC(=O)NNc1ccc(N(CC)CC(C)O)nn1 (stereo not given)
Potency [1]: inactive | Potency [2]: inactive | Potency [4]: inactive

C=CC(C)(CCC=C(C)C)OC=O (stereo not given)
Potency [1]: 35.6 µM (active) | Potency [3]: inactive | Potency [4]: 31.7 µM (active)

CN1CCN2c3ccccc3Cc3ccccc3C2C1 (stereo not given)
Potency [1]: inactive | Potency [4]: inactive

Nc1nc2c(ncn2COCCO)c(=O)[nH]1
Potency [1]: inactive | Potency [2]: inactive | Potency [4]: inactive

Cc1ccc(C)cc1
Potency [1]: inactive | Potency [3]: inactive | Potency [4]: inactive

CCOc1ccc2ccccc2c1C(=O)N[C@@H]1C(=O)N2[C@@H]1SC(C)(C)[C@@H]2C(=O)O
Potency [1]: inactive | Potency [3]: inactive | Potency [4]: inactive

C[Si](Cl)(c1ccccc1)c1ccccc1
Potency [1]: 4.37 µM (active) | Potency [3]: inactive
